# Results taken from PubChem BioAssay (EPA / NIEHS).
# Results filed as inconclusive are left out. Active and inactive are the calls of the source. Rule for the calls, unless noted: active = hit-call score of the fitted dose curve at least 0.9, where 1 is the maximum; inconclusive = response in the unintended direction; inactive = score below 0.9.
# Assays:
# [1] = biological target: human Peroxisome Proliferator-activated Receptor alpha (PPARa), PPARA (gene 5465) (UniProt Q07869); test: ATG_PPARa_TRANS: Attagene TRANS-FACTORIAL HepG2 Assay for human Peroxisome Proliferator-activated Receptor alpha (PPARa) (AID 2283001)
# Summary of the method: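 HepG2 cells transiently transfected with multiplexed GAL4-UAS reporters driven by exogenous chimeric NR-Gal4 proteins; reporter mRNA measured after 24 h dosing. Read-out by RT-PCR, 6-FAM labelling, HpaI digestion and capillary electrophoresis; gain of signal versus DMSO.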
# [2] = biological target: Peroxisome proliferator-activated receptor gamma (Homo sapiens) (UniProt P37231); test: ATG_PPARg_TRANS: Attagene TRANS-FACTORIAL HepG2 Assay for human Peroxisome Proliferator-activated Receptor-gamma (PPARg) (AID 2283007)
# Summary of the method: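 Twenty-four hours after chemical dosing of transiently transfected HepG2 cells, isolated RNA was converted to cDNA, reporter sequences amplified and 6-FAM-labelled, then HpaI-digested and analysed by capillary electrophoresis. Signal increase against DMSO was fitted.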
# [3] = biological target: Nuclear receptor subfamily 1 group I member 2 (Homo sapiens) (UniProt O75469); test: ATG_PXR_TRANS: Attagene TRANS-FACTORIAL HepG2 Assay for human Pregnane X Receptor (PXR) (AID 2283008)
# Summary of the method: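 Read-out is fluorescence of labelled reporter cDNA fragments separated by capillary electrophoresis after RT-PCR and HpaI digestion. Source: HepG2 cells carrying PXR-GAL4/UAS reporter constructs, treated 24 h; activity fitted upward relative to DMSO.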
# [4] = biological target: human RAR-related Orphan Receptor gamma (RORg), RORC (gene 6097) (UniProt P51449); test: ATG_RORg_TRANS: Attagene TRANS-FACTORIAL HepG2 Assay for human RAR-related Orphan Receptor gamma (RORg) (AID 2283011)
# Summary of the method: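 Transient MRTU transfection of HepG2 (TRANS format, exogenous NR-Gal4 chimera). 24 h dosing. Total RNA → oligo(dT) RT → PCR → 6-FAM labelling → HpaI cut → CE. Gain vs DMSO.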
# [5] = biological target: human Retinoid X Receptor beta (RXRb), RXRB (gene 6257) (UniProt P28702); test: ATG_RXRb_TRANS: Attagene TRANS-FACTORIAL HepG2 Assay for human Retinoid X Receptor beta (RXRb) (AID 2283013)
# Summary of the method: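 HepG2 cells were transiently transfected with multiplexed GAL4-UAS reporters and a chimeric RXRb-Gal4 construct, then exposed for 24 h. Reporter mRNA was quantified by RT-PCR, FAM labeling, HpaI digestion and capillary electrophoresis; gain of signal was scored against DMSO.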
# [6] = biological target: human Thyroid Receptor alpha (THRa1), THRA (gene 7067) (UniProt P10827); test: ATG_THRa1_TRANS: Attagene TRANS-FACTORIAL HepG2 Assay for human Thyroid Receptor alpha (THRa1) (AID 2283014)
# Summary of the method: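 Transient HepG2 transfection, NR-Gal4 chimera driving GAL4-UAS reporters; 24 h compound exposure; total RNA, oligo(dT) RT, PCR, fluorescent primer extension, capillary electrophoresis. Upward direction vs DMSO control.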
# [7] = biological target: Retinoic acid receptor RXR-alpha (Homo sapiens) (UniProt P19793); test: ATG_RXRa_TRANS: Attagene TRANS-FACTORIAL HepG2 Assay for human Retinoid X Receptor alpha (RXRa) (AID 2283012)
# Summary of the method: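 HepG2 cells transiently transfected with GAL4-UAS reporter units and chimeric RXRa-Gal4 protein, treated 24 h. Reporter mRNA measured by RT-PCR, fluorescent labelling, HpaI digestion and capillary electrophoresis. Induction fitted against DMSO.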
# [8] = biological target: human RAR-related Orphan Receptor beta (RORb), RORB (gene 6096) (UniProt Q92753); test: ATG_RORb_TRANS: Attagene TRANS-FACTORIAL HepG2 Assay for human RAR-related Orphan Receptor beta (RORb) (AID 2283010)
# Summary of the method: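 HepG2 cells transiently transfected with GAL4-UAS reporter units expressing chimeric NR-Gal4 protein; reporter mRNA measured 24 h after dosing by RT-PCR, 6-FAM labelling and capillary electrophoresis. Gain-of-signal fitted relative to DMSO baseline.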
# [9] = biological target: human Peroxisome Proliferator-activated Receptor delta (PPARd), PPARD (gene 5467) (UniProt Q03181); test: ATG_PPARd_TRANS: Attagene TRANS-FACTORIAL HepG2 Assay for human Peroxisome Proliferator-activated Receptor delta (PPARd) (AID 2283002)
# Summary of the method: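 Fluorescence from capillary electrophoresis of labelled RT-PCR reporter fragments gives the signal; DMSO sets baseline. Cells: HepG2 transiently carrying GAL4-UAS reporter units plus chimeric nuclear receptor-Gal4 proteins, exposed to chemicals for 24 h.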
# [10] = read-out: Intercellular Adhesion Molecule 1 (ICAM1), ICAM1 (gene 3383); test: BSK_3C_ICAM1: BioMAP Diversity Plus: 3C Assay for Intercellular Adhesion Molecule 1 (ICAM1) Biomarker Activity (AID 2283003; active = hit-call score of the fitted dose curve at least 0.9, where 1 is the maximum; inactive = score below 0.9); conditions: primary human endothelial cells (HUVEC); actives raise or lower the signal
# Summary of the method: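 HUVEC primary cells stimulated under 3C conditions; ICAM1 measured by ELISA 24 h after compound dosing. Curves fitted bidirectionally against the DMSO baseline. Overt cytotoxicity checked by SRB staining of parallel cultures.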
# [11] = BSK_3C_Proliferation: Cell Proliferation Assessment in the BioMAP Diversity Plus: 3C Assay (AID 2283006; active = hit-call score of the fitted dose curve at least 0.9, where 1 is the maximum; inactive = score below 0.9;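 note: potency may reflect either rise or fall in cell number versus DMSO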); conditions: primary human endothelial cells (HUVEC)
# Summary of the method: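 Subconfluent HUVEC (3C system) cultured with chemical; relative cell number read at 48 h by sulforhodamine B total-protein staining (0.1% SRB after 10% TCA fixation, 560 nm). Bidirectional fit relative to DMSO.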
# [12] = read-out: E-selectin (Homo sapiens) (UniProt P16581); test: BSK_3C_Eselectin: BioMAP Diversity Plus: 3C Assay for Eselectin Biomarker Activity (AID 2283015; active = hit-call score of the fitted dose curve at least 0.9, where 1 is the maximum; inactive = score below 0.9); conditions: primary human endothelial cells (HUVEC); actives raise or lower the signal
# Summary of the method: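 HUVEC, 3C stimulation; compound exposure 24 h; E-selectin by ELISA; gain- or loss-of-signal fitted bidirectionally vs DMSO baseline.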
# [13] = read-out: Interleukin-1 alpha (IL1a), IL1A (gene 3552); test: BSK_BE3C_IL1a: BioMAP Diversity Plus: BE3C Assay for Interleukin-1 alpha (IL1a) Biomarker Activity (AID 2283016; active = hit-call score of the fitted dose curve at least 0.9, where 1 is the maximum; inactive = score below 0.9); conditions: primary human bronchial epithelial cells; actives raise or lower the signal
# Summary of the method: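 Human primary bronchial epithelial cells, 24 h chemical exposure; IL-1a quantified by ELISA, fitted bidirectionally against DMSO. Cytotoxicity assessed in parallel by SRB total-protein staining at the time of measurement.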
# [14] = read-out: Monocyte Chemoattractant Protein-1 (MCP1), CCL2 (gene 6347); test: BSK_3C_MCP1: BioMAP Diversity Plus: 3C Assay for Monocyte Chemoattractant Protein-1 (MCP1) Biomarker Activity (AID 2283017; active = hit-call score of the fitted dose curve at least 0.9, where 1 is the maximum; inactive = score below 0.9); conditions: primary human endothelial cells (HUVEC); actives raise or lower the signal
# Summary of the method: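 HUVEC, 3C system; 24 h chemical exposure; MCP-1 by ELISA; bidirectional curve fit vs DMSO baseline.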
# [15] = read-out: Monocyte Chemoattractant Protein-1 (MCP1), CCL2 (gene 6347); test: BSK_4H_MCP1: BioMAP Diversity Plus: 4H Assay for Monocyte Chemoattractant Protein-1 (MCP1) Biomarker Activity (AID 2283018; active = hit-call score of the fitted dose curve at least 0.9, where 1 is the maximum; inactive = score below 0.9); conditions: primary human endothelial cells (HUVEC); actives raise or lower the signal
# Summary of the method: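 Human umbilical vein endothelial cells (4H system) exposed to chemicals for 24 h in 96-well format. MCP-1 measured by ELISA; bidirectional fitting against DMSO, with SRB total-protein staining in parallel cultures for cytotoxicity.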
# [16] = read-out: Human Leukocyte Antigen - DR isotype (HLADR), HLA-DRA (gene 3122); test: BSK_3C_HLADR: BioMAP Diversity Plus: 3C Assay for Human Leukocyte Antigen - DR isotype (HLADR) Biomarker Activity (AID 2283019; active = hit-call score of the fitted dose curve at least 0.9, where 1 is the maximum; inactive = score below 0.9); conditions: primary human endothelial cells (HUVEC); actives raise or lower the signal
# Summary of the method: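 HUVEC, 3C stimulation, 24 h post-dose; HLA-DR by ELISA; bidirectional curve fit vs DMSO baseline; gain or loss of signal scored.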
# [17] = read-out: Interleukin-8 (IL8), CXCL8 (gene 3576); test: BSK_3C_IL8: BioMAP Diversity Plus: 3C Assay for Interleukin-8 (IL8) Biomarker Activity (AID 2283020; active = hit-call score of the fitted dose curve at least 0.9, where 1 is the maximum; inactive = score below 0.9); conditions: primary human endothelial cells (HUVEC); actives raise or lower the signal
# Summary of the method: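 Primary human umbilical vein endothelial cells were dosed for 24 h. IL-8 was quantified by ELISA and fitted bidirectionally against DMSO. Cytotoxicity was assessed in parallel cultures by SRB staining at 560 nm.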
# Chain of human Peroxisome Proliferator-activated Receptor alpha (PPARa), PPARA (gene 5465) (Q07869 whole entry, looked up, the tested form may be a part): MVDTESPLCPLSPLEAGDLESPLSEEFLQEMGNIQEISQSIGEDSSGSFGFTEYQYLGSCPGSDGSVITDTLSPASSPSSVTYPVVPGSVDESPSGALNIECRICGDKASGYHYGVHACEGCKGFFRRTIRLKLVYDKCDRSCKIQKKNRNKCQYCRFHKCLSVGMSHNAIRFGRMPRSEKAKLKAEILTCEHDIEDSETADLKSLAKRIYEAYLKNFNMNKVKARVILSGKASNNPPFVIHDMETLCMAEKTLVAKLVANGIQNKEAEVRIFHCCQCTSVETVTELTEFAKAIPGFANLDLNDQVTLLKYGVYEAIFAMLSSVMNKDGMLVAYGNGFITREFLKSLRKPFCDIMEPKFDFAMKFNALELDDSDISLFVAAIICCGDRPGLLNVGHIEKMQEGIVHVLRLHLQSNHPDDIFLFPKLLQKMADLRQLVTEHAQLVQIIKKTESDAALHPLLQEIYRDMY
# Chain of human Thyroid Receptor alpha (THRa1), THRA (gene 7067) (P10827 whole entry, looked up, the tested form may be a part): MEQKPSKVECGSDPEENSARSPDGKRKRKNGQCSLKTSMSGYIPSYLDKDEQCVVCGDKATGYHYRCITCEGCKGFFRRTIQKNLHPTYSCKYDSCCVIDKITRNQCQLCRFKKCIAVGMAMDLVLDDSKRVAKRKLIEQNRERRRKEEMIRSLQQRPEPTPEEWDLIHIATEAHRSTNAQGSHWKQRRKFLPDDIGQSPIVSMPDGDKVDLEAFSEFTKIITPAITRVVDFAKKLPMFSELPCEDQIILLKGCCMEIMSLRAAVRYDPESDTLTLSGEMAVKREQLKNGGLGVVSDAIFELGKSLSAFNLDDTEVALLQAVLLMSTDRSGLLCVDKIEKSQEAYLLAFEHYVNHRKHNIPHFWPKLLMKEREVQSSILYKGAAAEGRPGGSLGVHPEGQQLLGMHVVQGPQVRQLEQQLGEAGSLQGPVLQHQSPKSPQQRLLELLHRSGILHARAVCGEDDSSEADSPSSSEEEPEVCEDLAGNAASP
# Chain of Peroxisome proliferator-activated receptor gamma (Homo sapiens) (P37231 whole entry, looked up): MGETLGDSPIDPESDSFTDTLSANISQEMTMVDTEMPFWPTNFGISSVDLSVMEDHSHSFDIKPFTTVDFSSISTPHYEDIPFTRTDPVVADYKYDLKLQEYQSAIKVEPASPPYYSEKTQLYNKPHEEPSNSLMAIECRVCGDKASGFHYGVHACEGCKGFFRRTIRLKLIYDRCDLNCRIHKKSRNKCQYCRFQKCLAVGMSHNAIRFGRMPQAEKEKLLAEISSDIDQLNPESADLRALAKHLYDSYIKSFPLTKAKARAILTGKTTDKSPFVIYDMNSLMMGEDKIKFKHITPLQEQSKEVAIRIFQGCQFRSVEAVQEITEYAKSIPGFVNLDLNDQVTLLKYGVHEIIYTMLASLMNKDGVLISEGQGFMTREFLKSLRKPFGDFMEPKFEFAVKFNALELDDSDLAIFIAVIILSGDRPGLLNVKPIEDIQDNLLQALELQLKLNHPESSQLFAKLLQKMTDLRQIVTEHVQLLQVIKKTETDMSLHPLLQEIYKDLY
# Chain of Nuclear receptor subfamily 1 group I member 2 (Homo sapiens) (O75469 whole entry, looked up, the tested form may be a part): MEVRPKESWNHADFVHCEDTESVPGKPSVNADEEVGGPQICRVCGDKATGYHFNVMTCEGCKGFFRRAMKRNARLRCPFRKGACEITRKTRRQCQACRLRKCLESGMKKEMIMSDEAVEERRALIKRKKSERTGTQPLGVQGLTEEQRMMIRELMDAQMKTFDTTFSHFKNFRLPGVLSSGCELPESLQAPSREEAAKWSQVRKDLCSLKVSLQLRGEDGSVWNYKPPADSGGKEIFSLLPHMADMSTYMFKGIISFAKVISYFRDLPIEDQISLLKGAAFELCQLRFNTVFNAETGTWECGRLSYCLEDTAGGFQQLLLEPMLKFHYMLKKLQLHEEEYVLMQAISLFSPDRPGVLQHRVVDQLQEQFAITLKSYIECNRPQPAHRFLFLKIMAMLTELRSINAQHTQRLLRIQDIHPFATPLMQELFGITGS
# Chain of human RAR-related Orphan Receptor gamma (RORg), RORC (gene 6097) (P51449 whole entry, looked up, the tested form may be a part): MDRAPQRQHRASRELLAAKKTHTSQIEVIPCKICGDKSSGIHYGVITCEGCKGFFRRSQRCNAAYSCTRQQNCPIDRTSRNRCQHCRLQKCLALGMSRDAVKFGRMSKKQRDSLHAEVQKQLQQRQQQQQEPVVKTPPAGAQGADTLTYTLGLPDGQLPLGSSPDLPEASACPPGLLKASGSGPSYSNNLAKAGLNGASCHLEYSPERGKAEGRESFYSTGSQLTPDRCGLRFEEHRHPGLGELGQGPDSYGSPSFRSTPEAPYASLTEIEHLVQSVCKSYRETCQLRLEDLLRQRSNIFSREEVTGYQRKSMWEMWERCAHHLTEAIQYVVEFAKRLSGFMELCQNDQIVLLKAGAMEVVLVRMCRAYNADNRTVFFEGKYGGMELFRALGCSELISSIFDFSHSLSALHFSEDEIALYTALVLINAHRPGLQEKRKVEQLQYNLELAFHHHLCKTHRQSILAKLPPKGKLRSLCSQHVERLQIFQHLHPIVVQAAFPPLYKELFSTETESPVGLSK
# Chain of human RAR-related Orphan Receptor beta (RORb), RORB (gene 6096) (Q92753 whole entry, looked up, the tested form may be a part): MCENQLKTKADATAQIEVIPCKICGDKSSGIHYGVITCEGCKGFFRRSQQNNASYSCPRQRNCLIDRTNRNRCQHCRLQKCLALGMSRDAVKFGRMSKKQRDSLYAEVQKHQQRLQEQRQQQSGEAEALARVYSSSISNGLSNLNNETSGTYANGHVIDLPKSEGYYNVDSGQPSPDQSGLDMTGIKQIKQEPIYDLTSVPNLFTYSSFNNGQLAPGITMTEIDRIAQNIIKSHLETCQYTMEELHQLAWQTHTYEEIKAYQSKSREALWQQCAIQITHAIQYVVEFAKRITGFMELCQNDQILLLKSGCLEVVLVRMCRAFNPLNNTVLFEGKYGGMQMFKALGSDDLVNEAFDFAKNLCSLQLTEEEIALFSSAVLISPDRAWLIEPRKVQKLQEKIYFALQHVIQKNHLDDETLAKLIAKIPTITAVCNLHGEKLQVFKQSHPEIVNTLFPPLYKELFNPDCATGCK
# Chain of human Retinoid X Receptor beta (RXRb), RXRB (gene 6257) (P28702 whole entry, looked up, the tested form may be a part): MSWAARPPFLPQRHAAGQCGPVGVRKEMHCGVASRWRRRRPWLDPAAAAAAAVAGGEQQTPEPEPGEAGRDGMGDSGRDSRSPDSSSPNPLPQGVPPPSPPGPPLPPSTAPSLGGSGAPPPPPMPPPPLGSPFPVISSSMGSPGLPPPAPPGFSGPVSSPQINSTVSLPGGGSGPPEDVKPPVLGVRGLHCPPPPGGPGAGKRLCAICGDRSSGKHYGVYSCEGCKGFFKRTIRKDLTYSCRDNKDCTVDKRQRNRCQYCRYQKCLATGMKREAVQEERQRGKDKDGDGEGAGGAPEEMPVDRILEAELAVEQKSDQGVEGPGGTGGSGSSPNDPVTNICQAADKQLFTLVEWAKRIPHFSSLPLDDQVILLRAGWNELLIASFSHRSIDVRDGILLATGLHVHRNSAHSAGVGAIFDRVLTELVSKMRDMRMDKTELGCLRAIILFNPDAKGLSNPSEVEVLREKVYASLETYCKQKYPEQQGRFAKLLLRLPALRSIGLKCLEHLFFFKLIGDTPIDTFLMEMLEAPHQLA
# Chain of Retinoic acid receptor RXR-alpha (Homo sapiens) (P19793 whole entry, looked up, the tested form may be a part): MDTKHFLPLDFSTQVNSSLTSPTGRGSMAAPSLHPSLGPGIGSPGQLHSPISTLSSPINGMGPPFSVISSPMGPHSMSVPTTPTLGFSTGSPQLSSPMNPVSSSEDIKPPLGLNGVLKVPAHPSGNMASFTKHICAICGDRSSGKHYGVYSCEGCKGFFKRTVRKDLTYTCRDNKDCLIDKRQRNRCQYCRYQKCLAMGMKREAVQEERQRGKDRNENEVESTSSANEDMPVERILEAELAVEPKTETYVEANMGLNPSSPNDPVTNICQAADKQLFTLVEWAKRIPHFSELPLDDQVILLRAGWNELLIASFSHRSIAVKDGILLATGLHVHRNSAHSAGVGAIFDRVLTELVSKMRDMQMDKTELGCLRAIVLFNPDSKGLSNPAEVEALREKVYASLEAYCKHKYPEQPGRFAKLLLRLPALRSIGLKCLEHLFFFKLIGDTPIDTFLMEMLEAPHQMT
# Chain of human Peroxisome Proliferator-activated Receptor delta (PPARd), PPARD (gene 5467) (Q03181 whole entry, looked up, the tested form may be a part): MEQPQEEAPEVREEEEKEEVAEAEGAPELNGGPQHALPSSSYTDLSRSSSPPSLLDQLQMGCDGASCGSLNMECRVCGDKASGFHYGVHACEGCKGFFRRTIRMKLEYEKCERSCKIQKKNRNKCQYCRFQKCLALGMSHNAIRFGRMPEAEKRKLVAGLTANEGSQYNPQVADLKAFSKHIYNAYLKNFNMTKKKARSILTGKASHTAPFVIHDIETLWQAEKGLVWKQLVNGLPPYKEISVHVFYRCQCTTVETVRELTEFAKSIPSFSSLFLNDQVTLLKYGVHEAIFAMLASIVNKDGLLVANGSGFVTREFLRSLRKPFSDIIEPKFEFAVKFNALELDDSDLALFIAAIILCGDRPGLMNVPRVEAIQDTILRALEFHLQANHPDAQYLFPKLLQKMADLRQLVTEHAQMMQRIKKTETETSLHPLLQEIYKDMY
# Chain of E-selectin (Homo sapiens) (P16581 whole entry, looked up): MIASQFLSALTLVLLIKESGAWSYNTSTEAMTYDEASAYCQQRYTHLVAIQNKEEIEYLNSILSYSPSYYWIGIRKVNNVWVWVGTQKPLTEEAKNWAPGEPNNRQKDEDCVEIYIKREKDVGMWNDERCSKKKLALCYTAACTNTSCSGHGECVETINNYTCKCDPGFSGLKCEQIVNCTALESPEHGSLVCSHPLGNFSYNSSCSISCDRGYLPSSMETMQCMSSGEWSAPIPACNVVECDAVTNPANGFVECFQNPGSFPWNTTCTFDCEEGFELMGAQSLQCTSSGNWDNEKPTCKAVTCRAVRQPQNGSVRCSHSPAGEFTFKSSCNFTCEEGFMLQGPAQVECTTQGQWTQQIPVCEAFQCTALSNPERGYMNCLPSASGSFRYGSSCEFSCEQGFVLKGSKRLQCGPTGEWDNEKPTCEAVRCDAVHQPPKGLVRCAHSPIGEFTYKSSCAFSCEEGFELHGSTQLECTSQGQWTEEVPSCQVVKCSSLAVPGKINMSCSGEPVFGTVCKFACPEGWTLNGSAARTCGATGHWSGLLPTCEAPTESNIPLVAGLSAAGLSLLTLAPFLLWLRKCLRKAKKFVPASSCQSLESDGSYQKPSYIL
compound,measurement,setting,value
Cc1ccc(C(C)C)cc1O,outcome,[1],inactive
same,outcome,[2],inactive
same,outcome,[3],inactive
same,outcome,[4],inactive
same,AC50,[5],100 µM (active)
same,outcome,[6],inactive
COc1ccc(OC)c(OC)c1,outcome,[1],inactive
same,outcome,[2],inactive
same,outcome,[3],inactive
same,outcome,[4],inactive
same,outcome,[7],inactive
same,outcome,[6],inactive
C=CCOc1nc(OCC=C)nc(OCC=C)n1,outcome,[1],inactive
same,AC50,[2],61.4 µM (active)
same,AC50,[3],14.9 µM (active)
same,outcome,[7],inactive
same,AC50,[5],81 µM (active)
same,outcome,[6],inactive
CC(C)=CCC[C@H](C)CC=O,outcome,[1],inactive
same,outcome,[2],inactive
same,outcome,[3],inactive
same,outcome,[7],inactive
same,outcome,[5],inactive
same,outcome,[6],inactive
N#Cc1ccccc1,outcome,[1],inactive
same,outcome,[2],inactive
same,outcome,[3],inactive
same,outcome,[4],inactive
same,outcome,[7],inactive
O=C(O)CCSCCC(=O)O,outcome,[1],inactive
same,outcome,[2],inactive
same,outcome,[3],inactive
same,outcome,[4],inactive
same,outcome,[7],inactive
same,outcome,[5],inactive
O=C(O)c1cccc(C(F)(F)F)c1,outcome,[1],inactive
same,outcome,[2],inactive
same,outcome,[7],inactive
CC(=O)Nc1ccc(CC(=O)O)cc1,outcome,[1],inactive
same,outcome,[2],inactive
same,outcome,[8],inactive
Cc1cccc(C)c1C,outcome,[1],inactive
same,outcome,[2],inactive
same,outcome,[8],inactive
same,outcome,[4],inactive
same,outcome,[6],inactive
Nc1nc2ccc([N+](=O)[O-])cc2s1,outcome,[1],inactive
same,AC50,[2],29.7 µM (active)
same,outcome,[3],inactive
same,outcome,[5],inactive
same,outcome,[6],inactive
CCCC(=O)OCCC(C)CCC=C(C)C (centres undefined),outcome,[1],inactive
same,AC50,[2],31 µM (active)
same,outcome,[4],inactive
same,outcome,[7],inactive
same,outcome,[6],inactive
C=C(C)C(=O)Nc1ccc(Cl)c(Cl)c1,outcome,[1],inactive
same,AC50,[2],18.4 µM (active)
same,outcome,[8],inactive
same,outcome,[7],inactive
same,AC50,[5],41 µM (active)
same,outcome,[6],inactive
CC(C)CCCCCCCOC(=O)c1ccc(C(=O)OCCCCCCCC(C)C)c(C(=O)OCCCCCCCC(C)C)c1,outcome,[1],inactive
same,outcome,[2],inactive
same,outcome,[3],inactive
same,outcome,[8],inactive
same,outcome,[4],inactive
CC(C)(C#N)c1cc(Cn2cncn2)cc(C(C)(C)C#N)c1,outcome,[1],inactive
same,outcome,[2],inactive
same,outcome,[3],inactive
same,outcome,[7],inactive
same,outcome,[5],inactive
CCCCCCCCCCCCN,outcome,[1],inactive
same,outcome,[4],inactive
same,outcome,[5],inactive
CC1CCC2CC1C2(C)C (centres undefined),outcome,[1],inactive
same,outcome,[3],inactive
same,outcome,[4],inactive
same,outcome,[5],inactive
C=COCCOCCOCCOC=C,outcome,[1],inactive
same,outcome,[6],inactive
c1ccc2sc(SN(C3CCCCC3)C3CCCCC3)nc2c1,outcome,[9],inactive
same,outcome,[10],inactive
same,AC50,[11],8.86 µM (active)
same,outcome,[2],inactive
same,AC50,[3],0.629 µM (active)
same,outcome,[8],inactive
same,outcome,[5],inactive
same,AC50,[12],1.78 µM (active)
same,outcome,[13],inactive
same,AC50,[14],10.1 µM (active)
same,AC50,[15],4.34 µM (active)
same,AC50,[16],10.2 µM (active)
same,outcome,[17],inactive
Cc1c(N(C)C)c(=O)n(-c2ccccc2)n1C,outcome,[1],inactive
same,outcome,[3],inactive
same,outcome,[8],inactive
same,outcome,[4],inactive
same,outcome,[7],inactive
same,outcome,[6],inactive
CCN(CC)CCOC(=O)c1ccc(N)cc1,outcome,[1],inactive
same,outcome,[2],inactive
same,outcome,[5],inactive
same,outcome,[6],inactive
